# Rows were chosen to be rich in hits. Some 3.1% of all compounds tested hit in one or more screens of this group.
# PriA SSB inh = K. pneumoniae PriA-SSBct interaction inhibition; AlphaScreen SSBct-PriA binding, biotinylated peptide; inhibition, % at 33 µM; 0.6% of 430,000 active; in the data active = inhibition mostly above about 37%, no sharp cut-off; inactive = mostly below about 20%;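 note: plate controls were negative control peptide for no effect and reference peptide for full effect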
# BoNT-F LC inh = inhibitors of Botulinum neurotoxin F light chain protease | Multiplex microsphere protease cleavage assay, flow cytometry | inhibition, % at 10 µM | 0.22% of 360,000 active | AID 588497; in the data active = inhibition above about 35%, passing the limit was not always enough; inconclusive = no clear call, values can overlap the other calls; note: plate controls were buffer without enzyme for full effect and enzyme alone for no effect
# BoNT-A LC inh2 = blocks Botulinum neurotoxin A light chain protease | multiplex microsphere protease substrate cleavage, flow cytometry | inhibition, % at 10 µM | 0.17% of 360,000 active; note: plate controls were buffer without enzyme for full effect and enzyme alone for no effect
# Anthrax LF prot = inhibitors of Bacillus anthracis lethal factor protease. multiplex microsphere protease cleavage assay, LF. P15917. inhibition, % at 10 µM. 0.12% of 360,000 active; note: plate controls were buffer without enzyme for full effect and enzyme alone for no effect
# Target sequence (P15917 whole entry, looked up): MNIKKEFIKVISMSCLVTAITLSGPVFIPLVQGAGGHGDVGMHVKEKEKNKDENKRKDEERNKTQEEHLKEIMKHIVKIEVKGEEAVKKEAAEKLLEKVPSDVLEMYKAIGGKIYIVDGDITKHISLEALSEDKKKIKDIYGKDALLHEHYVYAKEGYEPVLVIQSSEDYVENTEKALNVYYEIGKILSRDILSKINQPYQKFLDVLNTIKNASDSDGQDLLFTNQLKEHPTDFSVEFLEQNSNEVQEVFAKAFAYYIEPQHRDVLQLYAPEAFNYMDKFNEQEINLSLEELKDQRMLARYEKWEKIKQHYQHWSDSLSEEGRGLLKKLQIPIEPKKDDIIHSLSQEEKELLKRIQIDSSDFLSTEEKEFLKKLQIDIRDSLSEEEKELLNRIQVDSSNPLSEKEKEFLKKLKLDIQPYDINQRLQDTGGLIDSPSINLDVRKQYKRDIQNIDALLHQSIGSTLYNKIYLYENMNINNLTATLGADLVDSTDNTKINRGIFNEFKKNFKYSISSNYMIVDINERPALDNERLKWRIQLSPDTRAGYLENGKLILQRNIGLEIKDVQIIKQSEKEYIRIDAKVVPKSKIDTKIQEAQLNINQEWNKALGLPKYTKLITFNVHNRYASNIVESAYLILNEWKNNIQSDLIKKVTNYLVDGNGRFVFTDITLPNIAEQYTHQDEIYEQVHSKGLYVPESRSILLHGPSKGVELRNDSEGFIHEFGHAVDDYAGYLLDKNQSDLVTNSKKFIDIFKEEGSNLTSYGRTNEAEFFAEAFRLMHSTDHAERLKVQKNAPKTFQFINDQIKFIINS
# Autofluor counter = compound fluorescence in toxin protease inhibitor counterscreen; compound autofluorescence counterscreen, microsphere flow cytometry; stronger effect = higher value; fluorescence intensity (concentration not given with the values); 3.1% of 360,000 active; in the data active = fluorescence intensity above about 16000; inconclusive = no clear call, values can overlap the other calls
# The depositor's hits bear a star; ? = inconclusive; . = not tested or not shown; ! = a repeat was not active. Cut-off read from the data, not from the text of the source, unless noted: active = inhibition above about 30%; inconclusive = no clear call, values can overlap the other calls; inactive = below that.
SMILES,PriA SSB inh,BoNT-F LC inh,BoNT-A LC inh2,Anthrax LF prot,Autofluor counter
CC(=O)N1CCc2cc(S(=O)(=O)NC(CC(C)C)C(=O)N3CCn4c3nc3ccccc34)ccc21 (stereo unspecified),-1,-2,1,1,21252*
COc1cc(NC(=O)C2CC(=O)NC3=C2C(=O)CCC3)c(OC)cc1Cl (stereo unspecified),-16,-4,-3,0,23479*
CCCc1nc2oc3c(NCCOCCO)ncnc3c2c2c1COC(C)(C)C2,6,10,4,-4,7131
O=C(NCc1cccs1)C(=O)NCC(c1cccnc1)N1CCc2ccccc2C1 (stereo unspecified),2,.,.,.,.
O=C1CN(C(=O)CN2CCCC2)[C@@H](c2ccccc2)c2cc(Br)ccc2N1,5,.,.,.,.
CCc1c(C)nc2ncnn2c1NCCc1ccc(OC)c(OC)c1,-4,4,4,-1,18500*
Cc1ccc(NC(=O)CSc2nc3cc(-c4ccccc4)sc3c(=O)n2C)cc1F,-8,.,.,.,.
COc1ccc(NC(=O)CN(C2CCCCC2)S(C)(=O)=O)cc1Cl,0,-5,-3,-2,21935*
CCn1c(NC(=O)c2cccs2)c(-c2cccs2)c(=O)c2ccccc21,-2,4,?,1,20705*
COc1ccccc1NC(=O)CSc1nc(N)cc(N)n1,-9,3,3,2,21327*
Fc1ccc(-c2ccnc3nc(-n4cccc4)nn23)cc1,-19,4,1,-1,9565
O=[N+]([O-])c1ccc(N2CCCC2)cc1N1CCCC1,47*,2,0,-4,3140
CCOC(=O)c1ccc(NC(=O)Nc2ccc(S(N)(=O)=O)cc2)cc1,3,-8,-5,0,24361*
CC(C)c1ccc(-c2noc(C3CCCN(C(=O)c4ccc(F)cc4F)C3)n2)cc1 (stereo unspecified),-16,-5,0,-9,22538*
CC(C)NC(=O)/C(=C\c1cccc([N+](=O)[O-])c1)NC(=O)c1ccccc1,-15,-1,2,-2,22798*
CC1=Nc2ccccc2/C1=C\c1nc(-c2ccc(C(F)(F)F)cc2)oc1O,9,-47,10,6,17953*
CCc1ccccc1N1C(=O)c2cccc3c(N4CCOCC4)c([N+](=O)[O-])cc(c23)C1=O,21,-11,-5,-6,24654*
CCn1c(COc2ccccc2)nnc1SCC(=O)CC(=O)Nc1ccccc1OC,6,2,2,-1,21864*
C=CCN(CC=C)C(=S)Nc1ccccc1,-11,1,3,-1,22624*
CCn1c(=O)cc(OCC(=O)Nc2ccc3c(c2)OCCO3)c2ccccc21,-2,1,1,-5,19914*
COC(=O)COc1cccc(-n2cnnn2)c1,4,-1,0,-3,8816
Clc1cccc(-c2nc(NCc3cccnc3)c3ccccc3n2)c1,-2,14,14,-14,17205*
CCOc1cccc2cc(C(=O)Nc3ccccc3)oc12,1,.,.,.,.
Cc1ccc(/C=N/n2c(-c3ccncc3)n[nH]c2=S)o1,.,1,-1,0,2354
Cn1c(=O)c2c(nc(Br)n2CCSc2nnnn2-c2ccccc2)n(C)c1=O,-23,-2,-2,0,20475*
SMILES,PriA SSB inh,BoNT-F LC inh,BoNT-A LC inh2,Anthrax LF prot,Autofluor counter
Clc1nc(-c2ccccn2)nc2scc(-c3ccccc3)c12,-9,-1,0,-1,8442
CC1CC(C)CN(c2oc(Cc3ccccc3)nc2C#N)C1 (stereo unspecified),55*,-4,-1,-2,1983
O=C(Nc1ccc(Cl)cc1)C1=Cc2cc(Cl)ccc2OC1,-1,0,0,-1,3580
Cc1ccc(C)c(S(=O)(=O)N2CCC(N3CC[C@H](O)C3)CC2)c1,-13,.,.,.,.
CCOC(=O)c1c(NC(C)=O)sc2c(O)c(Br)cc(Br)c12,-7,-26,-2,-2,2611
O=S(=O)(Nc1ccc(NS(=O)(=O)c2ccc(Cl)cc2)cc1)c1ccc(Cl)cc1,-13,.,.,.,.
Cc1nnc(-c2cccc(Br)c2)c2cn(-c3ccccc3)nc12,-9,27,15,8,32979*
Cc1ccc(C2CC2C(=O)NNC(=S)Nc2cccc(Cl)c2)cc1 (stereo unspecified),-3,-4,-1,-2,20873*
COc1cccc2[nH]c3c(N4CCc5ccccc5C4)ncnc3c12,3,.,.,.,.
O=C(NCCC(O)C1CC1)C(=O)NCC(F)(F)F (stereo unspecified),-5,.,.,.,.
C=Cc1ccc(COC(=O)c2nnn(-c3ccc(CC)cc3)c2C)cc1,-20,.,.,.,.
Clc1ccc(N2CCN(Cc3ccco3)CC2)cc1,-12,?,0,12,3960
CCOC(=O)CSC1=C(C#N)C(c2ccco2)C(C(=O)Nc2cccc(C(F)(F)F)c2)=C(C)N1 (stereo unspecified),-25,-8,-6,-1,25424*
COc1ccc2[nH]c3c(=O)n(CCN4CCOCC4)cnc3c2c1,4,-6,0,-2,3386
COc1ccc(-n2c(COc3ccc(Cl)cc3)nnc2SCc2ccc(C#N)cc2)cc1,-16,-3,-1,-3,7650
C(=Nn1cnnc1)c1cccn1-c1ccccc1,-12,.,.,.,.
CCc1ccc(N(C(=O)Cc2cccs2)C(C(=O)NC2CCCCC2)c2cn(C)nc2C)cc1 (stereo unspecified),-8,-2,?,-1,23253*
Cc1nnc(SCC(=O)N2CC(=O)Nc3ccccc32)n1-c1ccccc1,-3,14,1,-1,4050
CC(C)c1cc(C(=O)O)c2cc(F)ccc2n1,-13,.,.,.,.
CC1(C)CC(=NNC(=O)c2n[nH]c3c2CCC3)CC(C)(C)N1,-2,37*,3,-2,2077
Cc1ccc(C(=O)OCC(=O)Nc2ccccc2)cc1NC(=O)c1ccco1,-7,0,-1,-4,17209*
Cc1cc(=O)[nH]c(N2CCc3ccccc3C2)n1,-1,-5,-5,1,25748*
CC(C)C[C@H](NS(=O)(=O)c1ccc(Br)cc1)C(=O)O,4,1,3,-2,22565*
CSCC(C)(O)CNS(=O)(=O)CC12CCC(CC1=O)C2(C)C (stereo unspecified),-8,.,.,.,.
CN1CCCc2cc(CCNC(=O)COc3ccccc3)ccc21,70,.,.,.,.
SMILES,PriA SSB inh,BoNT-F LC inh,BoNT-A LC inh2,Anthrax LF prot,Autofluor counter
CCOC(=O)c1ccc(N2C(=O)c3n[nH]c(C)c3C2c2ccc(OC)cc2)cc1 (stereo unspecified),14,-4,0,-11,4388
O=C(OCCN1C(=O)c2cccc3c(N4CCOCC4)ccc(c23)C1=O)c1ccc(Cl)cc1Cl,-9,19,51*,24,4710
Cc1nc(Oc2ccc(Cl)cc2)c2oc3ccccc3c2n1,1,-1,?,1,20568*
O=C(NCc1ccc(Cl)cc1)N1CCC(N2CCCC2COCc2ccccc2)CC1 (stereo unspecified),-8,.,.,.,.
O=S(=O)(c1ccc(F)cc1)N1CCC(N2CCCCCC2)CC1,-3,-1,0,-4,16305*
CCOc1ccc(NS(=O)(=O)c2ccc(C(=O)NCc3cccnc3)cc2)cc1,-3,8,6,5,?
O=C(Nc1ccn(Cc2ccccc2F)n1)c1ccc(COc2ccccc2Cl)cc1,-2,-2,1,-3,19484*
COC(=O)[C@H](Cc1ccccc1)NC(=O)N1CCCCCC1,-8,31,-1,-3,3498
CCOc1ccc(S(=O)(=O)NCCc2ccc(N3CCCC3)cc2)cc1F,18,.,.,.,.
CCCC(C)C(=O)Nc1nc(C)c(-c2csc(Nc3cc(OC)ccc3OC)n2)s1 (stereo unspecified),47*,-2,-1,-2,3938
COc1ccc(C2C3=C(CCCC3=O)Nc3c(-c4ccccc4)c(C)nn32)cc1 (stereo unspecified),-21,-4,-1,1,22999*
O=C1CC(c2ccccc2)Cc2nc(N3CCc4ccccc4C3)ncc21 (stereo unspecified),-13,0,0,-8,4477
Cc1cc(C)n(-c2nc(SCC(=O)O)c3c4c(sc3n2)COC(C)(C)C4)n1,-1,-10,0,-2,4304
C=CCN1C(=O)C(Cc2ccccc2)S/C1=N/N=C/c1cccs1 (stereo unspecified),.,-13,-1,1,4601
CCOC(=O)N1CCN(C(=O)CCc2csc3nc(-c4ccc(Cl)cc4)cn23)CC1,-9,.,.,.,.
